The values that follow come from PubChem BioAssay AID430 (Sanford-Burnham Center for Chemical Genomics, 2006).

Each structure is given as a SMILES string. The campaign covered roughly 63,000 compounds. About 1,100 (1.7%) were called active. No stated cut-off is given here; in the data, active means cytotoxicity above about 50%; inactive means the rest. This excerpt belongs to a sample that is enriched for actives. Potency and affinity values are given separately.

The nature of this assay: cytotoxicity in HPDE-C7 cells, cell-based, fluorescence, HTS (AID 430).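 Further: cells exposed to compound for 48 hours before viability readout; 0% = vehicle and 100% = reference cytotoxic drug.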 The note with it: HPDE-C7 pancreatic duct cells viability, at 10 µM, active compounds read high.
As for `CCC1CCCCN1c1nc(-c2cccc(OC)c2O)nc2ccccc12` (stereo not drawn), the cytotoxicity was -2.8% (inactive).

With `O=C1CC(c2ccco2)CC(O)=C1C=NCCN1CCNCC1` (stereo not drawn), the cytotoxicity was -17.7% (inactive).

Regarding `CCOC(=O)CC(=O)CSc1nc2c(c(C)c1C#N)CCC2`, the cytotoxicity is 52.6% (active).

On to `COc1cc(S(=O)(=O)N2CCN3CCCC3C2)ccc1-n1cnnn1` (stereo not drawn), for which the cytotoxicity is 5.7% (inactive).

For `COc1cc(C2C3=C(Nc4ncnn42)c2ccccc2CC3)cc(OC)c1OC` (stereo not drawn), the cytotoxicity was 73.5% (active).

Take `CC(C)Sc1nc(NCc2ccco2)c2c3c(sc2n1)COC(C)(C)C3`: the cytotoxicity is 83.4% (active).

Turning to `Cc1ccc(-n2c(Cn3cnc4ccccc43)nnc2SCC(=O)O)cc1`, the cytotoxicity was -16.2% (inactive).

As to `N#Cc1c(SCc2ccccc2)nc(N2CCOCC2)c2c1CCCC2`, the cytotoxicity is 8.3% (inactive).

Regarding `CCOC(=O)CCc1nn(C)c(=O)c2ccccc12`, the cytotoxicity was -11.1% (inactive).

Take `CC(=O)Nc1nonc1NC(C)=O`: the cytotoxicity was -3.4% (inactive).

With `Cc1cc(C)nc(-n2nc(C)cc2NC(=O)CN2CCC(C)CC2)n1`, the cytotoxicity was 0.1% (inactive).

In the case of `CCN(CCNC(=O)C1CCCN(Cc2nc(-c3ccc(OC)cc3)oc2C)C1)c1ccccc1` (stereo not drawn), the cytotoxicity was 67.8% (active).

Take `CCOC(=O)c1c(C)oc2c1c(C=NCc1ccccn1)c(O)c1ccccc12`: the cytotoxicity was 91% (active).

Take `CCOc1ccccc1Nc1nnc(SCc2ccc(C(=O)OC)o2)s1`: the cytotoxicity is 58% (active).

`c1ccc(CCc2nc(-c3cccnc3)no2)cc1`: the cytotoxicity was -9.2% (inactive).

`COC(=O)c1c(N)sc(C(C)=O)c1C`: the cytotoxicity was -7.8% (inactive).

As to `CCOC(=O)c1[nH]c(C)c(C(=O)Nc2ccccc2C)c1C`, the cytotoxicity was 52.4% (active).

Turning to `CCN(CCCNC(=O)CC(C(=O)N1CCc2ccccc21)n1ccnc1)c1ccccc1` (stereo not drawn), the cytotoxicity was -6.9% (inactive).

On to `COc1ccc(Cc2nc(-c3cccs3)no2)cc1OC`, for which the cytotoxicity was 5.9% (inactive).

For the compound `CCOc1nc(-c2ccccc2)ccc1-c1noc(-c2cccnc2)n1`, the cytotoxicity is -30.6% (inactive).

As to `Cc1ccc(-c2csc3ncn(/N=C/N(C)C)c(=O)c23)o1`, the cytotoxicity is -6.4% (inactive).

In the case of `COc1ccc(Cl)cc1S(=O)(=O)N1CCN(C)CC1`, the cytotoxicity was -4.6% (inactive).

With `CCCc1nc(NC2CCCCC2)c(C#N)c2c1COC(C)(C)C2`, the cytotoxicity was -4.4% (inactive).

In the case of `CCOC(=O)c1c(O)c2c(n(Cc3ccco3)c1=O)CCCC2`, the cytotoxicity is -1.8% (inactive).

Regarding `CC(=O)NC1CC2CCCC(C1)N2S(=O)(=O)c1ccccc1` (stereo not drawn), the cytotoxicity is -17.7% (inactive).

With `COc1ccccc1-n1cnc2cc(NC(C)=O)ccc21`, the cytotoxicity is -8.6% (inactive).

Turning to `Cc1nc(SCC#N)c2c3c(sc2n1)CCC3`, the cytotoxicity was -19% (inactive).

Take `N#Cc1c(/N=C/N2CCCC2)oc(-c2ccccc2)c1-c1ccccc1`: the cytotoxicity was 13.1% (inactive).

On to `CCOC(=O)c1cc(NC(=O)Nc2ccc(OC)c(OC)c2)c(C)nc1C`, for which the cytotoxicity is 5.7% (inactive).

For the compound `COc1ccccc1NC(=O)CN(c1ccc(C)cc1)S(=O)(=O)c1c(C)n[nH]c1C`, the cytotoxicity was 4.4% (inactive).

Turning to `CCOC(=O)C(C)Oc1cccc2c(=O)n(CC(=O)Nc3ccc4c(c3)OCCO4)ccc12` (stereo not drawn), the cytotoxicity was 9.2% (inactive).

Consider `COc1ccc(NC2c3ccccc3C(=O)N2Cc2ccco2)cc1OC` (stereo not drawn), for which the cytotoxicity was 17.8% (inactive).

For the compound `Nc1c(C(=O)NCCN2CCOCC2)c2nc3ccccc3nc2n1CCc1ccccc1`, the cytotoxicity is 7.5% (inactive).

Take `Fc1ccc(-n2c(-c3ccco3)nc3nc4ccccc4nc32)cc1`: the cytotoxicity is -1.1% (inactive).

In the case of `CCOCCCNC(=O)CSc1ccccc1`, the cytotoxicity was -13.6% (inactive).

In the case of `Cc1cc(NC(c2cccnc2)c2ccc3cccnc3c2O)no1` (stereo not drawn), the cytotoxicity was 9% (inactive).

For `CC1=NOC2(C1)N(C)c1ccccc1C2(C)C` (stereo not drawn), the cytotoxicity is -10.1% (inactive).

Turning to `CCOC(=O)C1CCN(C(=O)c2sc3nc(-c4ccccc4)cn3c2C)CC1`, the cytotoxicity was -0.3% (inactive).

`COc1ccc(-c2nc3cc(NC(=O)c4ccc5c(c4)OCO5)ccc3o2)cc1`: the cytotoxicity is 1.2% (inactive).

`N#Cc1c(/N=C/c2ccco2)oc(-c2ccccc2)c1-c1ccccc1`: the cytotoxicity is 70% (active).

In the case of `c1ccc(N2CCOCC2)c(Nc2nc3ccccc3n3cnnc23)c1`, the cytotoxicity was -9.9% (inactive).

As for `COc1ccc(-c2cc(=O)n(-c3nc4ccccc4[nH]3)[nH]2)cc1`, the cytotoxicity was 35% (inactive).

On to `O=C(Cn1nnc(-c2cccc(C(F)(F)F)c2)n1)NC1CCCC1`, for which the cytotoxicity was 8.5% (inactive).

As for `CCCCOc1ccc(S(=O)(=O)Nc2cc(OC)ccc2OC)cc1`, the cytotoxicity was 31.3% (inactive).

For `COc1ccc(-c2coc3c(CN4CCCCC4)c(O)c(CN4CCCCC4)c(O)c3c2=O)cc1`, the cytotoxicity is 53.1% (active).

For `CCn1c(SCC(=O)Nc2ccc3c(c2)OCO3)nc2c1c(=O)n(C)c(=O)n2C`, the cytotoxicity was -19.3% (inactive).

With `O=C(CSc1ccc2nnc(-c3ccccn3)n2n1)NCc1ccc2c(c1)OCO2`, the cytotoxicity was -15.3% (inactive).

Regarding `O=C(NCc1ccco1)c1cccc(NC(=O)c2ccccc2)c1`, the cytotoxicity is 10.1% (inactive).

`O=C(O)CCC(=O)Nc1ccc(C(=O)OC2CCCCC2)cc1`: the cytotoxicity is -4.7% (inactive).

Consider `COC(=O)c1ccsc1NC(=O)c1ccc(Cl)s1`, for which the cytotoxicity is -0.2% (inactive).

For the compound `Cc1cc(=O)c2ccccc2[nH]1`, the cytotoxicity is -8.3% (inactive).

As to `Cc1cc(C2N=C(N)Nc3nc4ccccc4n32)c(C)n1-c1ccccc1Cl` (stereo not drawn), the cytotoxicity is 2.7% (inactive).

`CCNC(=O)CCC(=O)Nc1cc(Cl)ccc1C`: the cytotoxicity was -6.9% (inactive).

As for `CCc1nnc(NC(=O)CSc2nnc(-c3ccccc3OC)n2-c2ccccc2)s1`, the cytotoxicity is -8.7% (inactive).

Regarding `O=c1ccnc(S/C=C/c2ccccc2)[nH]1`, the cytotoxicity was -11.2% (inactive).

In the case of `CCn1ncc(C2=NOC(C(=O)NCc3ccc(Cl)cc3)C2)c1C` (stereo not drawn), the cytotoxicity was 65.1% (active).

`COc1ccc(S(=O)(=O)N2CCN(c3ncnc4c(-c5ccccc5)nsc34)CC2)cc1`: the cytotoxicity was 5.6% (inactive).

On to `COc1cc2c(=O)n(Cc3ccccc3)c(=O)n(CC(=O)NCc3ccco3)c2cc1OC`, for which the cytotoxicity was 3.1% (inactive).

Take `Cc1ccc2[nH]c(=O)c(CNC(C)(C)C)cc2c1`: the cytotoxicity was 1.4% (inactive).

For the compound `O=C(NCc1cccnc1)C1c2ccccc2C(=O)N1Cc1ccco1` (stereo not drawn), the cytotoxicity is -4.7% (inactive).

In the case of `N#CC1=C(N)Oc2cc(N)ccc2C1C1CCCCC1` (stereo not drawn), the cytotoxicity was 22.2% (inactive).

Consider `CCOC(=O)c1ccc(NC(=O)N2CCN(S(C)(=O)=O)CC2)cc1`, for which the cytotoxicity is -1.4% (inactive).

Take `Cc1ccc2c(c1)nnn2C1CCN(CC(=O)Nc2ccccc2N2CCOCC2)CC1`: the cytotoxicity was 11% (inactive).

`Cc1ccc(C2C(C#N)=C(N)Oc3nc(-c4ccccc4)[nH]c32)o1` (stereo not drawn): the cytotoxicity was -2.4% (inactive).

Turning to `CCCN(C(=O)CSc1nnc(-c2ccoc2C)n1N)C1CCS(=O)(=O)C1` (stereo not drawn), the cytotoxicity was 6.4% (inactive).

Consider `Cc1cccc(N2CCN(c3cccc(C)c3)C2c2cccnc2)c1`, for which the cytotoxicity was 52.6% (active).

Take `CCc1ccc(-c2nc(CN3CCC(C(=O)NCCN(CC)c4ccccc4)CC3)c(C)o2)cc1`: the cytotoxicity was 47.3% (inactive).

For `CCN1CCN(Cc2cc(=O)oc3cc(C)cc(C)c23)CC1`, the cytotoxicity is 2.1% (inactive).

As for `COCCCNC(=O)c1c(N)n(/N=C/c2ccccn2)c2nc3ccccc3nc12`, the cytotoxicity was 22% (inactive).

For `COc1ccc(C(=O)CSc2nnc(-c3ccco3)n2C)cc1`, the cytotoxicity is -10.7% (inactive).

Regarding `Cc1ccc(S(=O)(=O)c2c(C)nn(C(C)(C)C)c2OC(=O)c2cccs2)cc1`, the cytotoxicity was -6.5% (inactive).

With `CC(C)c1nc(SCc2c(F)cccc2Cl)c2c(=O)n(C)c(=O)n(C)c2n1`, the cytotoxicity was 77.1% (active).

Take `COc1ccc(N2C(=O)CC(N3CCN(c4nc5ccccc5s4)CC3)C2=O)cc1` (stereo not drawn): the cytotoxicity is 7.5% (inactive).

As to `O=C(CN(Cc1ccco1)C(=O)CNS(=O)(=O)c1ccc(F)cc1)NCc1ccc(F)cc1`, the cytotoxicity was -4% (inactive).

For `O=C1CCc2cc(S(=O)(=O)N3CCC(C(=O)NC4CCCC4)CC3)ccc2N1`, the cytotoxicity is 0.9% (inactive).

For the compound `Cc1n[nH]c(=O)nc1NCc1ccccc1`, the cytotoxicity was -20.4% (inactive).

For the compound `Cn1c(=O)c2c(nc(N3CCCCCC3)n2CC(O)COc2ccccc2)n(C)c1=O` (stereo not drawn), the cytotoxicity is 3.5% (inactive).

Consider `CN(C(=O)c1cccc(C#N)c1)c1nnc(-c2ccccn2)s1`, for which the cytotoxicity was -2% (inactive).

With `CC(=O)Nc1cc(C(=O)N2CCOCC2)ccc1S(=O)(=O)c1ccc(C)cc1`, the cytotoxicity is -15.2% (inactive).

Take `CS(=O)(=O)N(CC(=O)NCCSCc1cccc(Cl)c1)c1ccc2c(c1)OCO2`: the cytotoxicity was 0.9% (inactive).

In the case of `COc1cc(NC(=O)C2CCCC2)c(OC)cc1Cl`, the cytotoxicity was -20.5% (inactive).

`Cc1c(C(=O)O)sc2ncn(C)c(=O)c12`: the cytotoxicity is -7.5% (inactive).

In the case of `COc1ccc(S(=O)(=O)n2nc(OC(=O)c3ccc(C)cc3)cc2N)cc1`, the cytotoxicity was -9.2% (inactive).

For `O=C(Nc1ccc(Cl)cc1)NC1CCCC1Cc1ccco1` (stereo not drawn), the cytotoxicity was 55% (active).

On to `CCCCCCN=CC1=C(O)C(C(=O)OC)C(C)(C)CC1=O` (stereo not drawn), for which the cytotoxicity was 20.5% (inactive).

Take `COC(=O)c1ccc(COC(=O)c2ccc(-n3cnnn3)cc2)o1`: the cytotoxicity is -1.9% (inactive).

With `CCOC(=O)c1ccccc1NC(=O)c1ccccc1SC`, the cytotoxicity was 25.3% (inactive).

Take `COc1ccc(NC2=CC(=O)CC(C)(C)C2)cc1OC`: the cytotoxicity was -19.2% (inactive).

In the case of `CCCCn1c(=O)[nH]c(=O)c2c1nc(COC(=O)c1c(C)noc1C)n2CCC`, the cytotoxicity is -7% (inactive).

Regarding `O=C(CCSc1ccccc1)Nc1ccc(S(=O)(=O)N2CCOCC2)cc1`, the cytotoxicity was 1.8% (inactive).

For the compound `CCOC(=O)N1CCN(c2c(-c3ccccc3)c3cc(Cl)ccc3[nH]c2=O)CC1`, the cytotoxicity is 7.4% (inactive).

In the case of `CC(=O)OC[C@H]1O[C@@H](n2ncc(=O)[nH]c2=O)[C@H](OC(C)=O)[C@@H]1OC(C)=O`, the cytotoxicity was 56.2% (active).

As for `CCOc1cccc(CN2CCN(c3cccc(C(F)(F)F)c3)CC2)c1O`, the cytotoxicity is -3.2% (inactive).
